From the supplement of paper PMC12669032
A number with no mark means an inactive call.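 How the source made its calls: active = AUC reduced over 20% with Padj below 0.05 in at least 2 of 3 replicates; inactive = otherwise.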

Assays:
Test in all cases: growth AUC relative to DMSO control (median of replicates) (fraction); higher = more growth (less inhibition), active = hit call of the paper
Conditions in all cases: 20 µM; 24 h
Akkermansia muciniphila = test system: Akkermansia muciniphila
Summary of the method: (§1)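 Gut bacterial monocultures were grown anaerobically at 37 °C in mGAM from a starting OD600 of 0.05 with 20 µM compound (1% DMSO), in round-bottom 96-well plates under pierced gas-permeable seals, and OD600 was read hourly for 24 h. With the minimum OD set to 0, area under the growth curve was normalised to the plate median of solvent-only wells, or to row and column medians on the industrial chemical plate. Each value is the median of three biological replicates grown on separate days.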

Bacteroides caccae = test system: Bacteroides caccae
Summary of the method: as §1

Bacteroides clarus = test system: Bacteroides clarus
Summary of the method: as §1

Bacteroides dorei = test system: Bacteroides dorei
Summary of the method: as §1

Bacteroides stercoris = test system: Bacteroides stercoris
Summary of the method: as §1

[1] = test system: Bacteroides thetaiotaomicron
Summary of the method: as §1

Bacteroides uniformis = test system: Bacteroides uniformis
Summary of the method: as §1

[2] = test system: Bifidobacterium longum subsp. longum
Summary of the method: as §1

Clostridium difficile = test system: Clostridium difficile
Summary of the method: as §1

Collinsella aerofaciens = test system: Collinsella aerofaciens
Summary of the method: as §1

Coprococcus comes = test system: Coprococcus comes
Summary of the method: as §1

Escherichia coli ED1a = test system: Escherichia coli ED1a
Summary of the method: as §1

Escherichia coli IAI1 = test system: Escherichia coli IAI1
Summary of the method: as §1

Eubacterium rectale = test system: Eubacterium rectale
Summary of the method: as §1

[3] = test system: Fusobacterium nucleatum subsp. animalis
Summary of the method: as §1

Lactobacillus gasseri = test system: Lactobacillus gasseri
Summary of the method: as §1

Lactobacillus paracasei = test system: Lactobacillus paracasei
Summary of the method: as §1

Odoribacter splanchnicus = test system: Odoribacter splanchnicus
Summary of the method: as §1

[4] = test system: Parabacteroides distasonis
Summary of the method: as §1

Parabacteroides merdae = test system: Parabacteroides merdae
Summary of the method: as §1

SMILES | growth AUC (Akkermansia muciniphila) | growth AUC (Bacteroides caccae) | growth AUC (Bacteroides clarus) | growth AUC (Bacteroides dorei) | growth AUC (Bacteroides stercoris) | growth AUC [1] | growth AUC (Bacteroides uniformis) | growth AUC [2] | growth AUC (Clostridium difficile) | growth AUC (Collinsella aerofaciens) | growth AUC (Coprococcus comes) | growth AUC (Escherichia coli ED1a) | growth AUC (Escherichia coli IAI1) | growth AUC (Eubacterium rectale) | growth AUC [3] | growth AUC (Lactobacillus gasseri) | growth AUC (Lactobacillus paracasei) | growth AUC (Odoribacter splanchnicus) | growth AUC [4] | growth AUC (Parabacteroides merdae)
c1ccc2c(c1)-c1cccc3c1c-2cc1ccccc13 | 0.981 | 1.05 | 1.03 | 1.04 | 1.08 | 1.02 | 1.03 | 1.06 | 1.02 | 1.01 | 1.01 | 0.985 | 1.01 | 1.03 | 1.08 | 1.02 | 0.998 | 1.07 | 1.31 | 1.05
CCc1cc(C(=O)O)cc(CC)c1C1C(=O)N2CCOCCN2C1=O | 1.02 | 1.04 | 1.03 | 1.05 | 1.07 | 0.999 | 1.02 | 1.04 | 0.976 | 1.03 | 1 | 1.02 | 1.02 | 1.01 | 1.11 | 1.11 | 1.04 | 1.13 | 0.99 | 1.04
CC(C)N(C(=O)CS(=O)(=O)[O-])c1ccccc1.[Na+] | 1.01 | 1.02 | 1.02 | 1.04 | 0.909 | 0.955 | 1.05 | 1.29 | 1.06 | 0.967 | 0.982 | 0.978 | 0.988 | 1.07 | 1.09 | 0.948 | 1 | 0.981 | 0.96 | 1
CCNc1nc(N)nc(Cl)n1 | 0.954 | 1.01 | 1.02 | 1.01 | 1.12 | 1.03 | 1.02 | 1 | 1.03 | 0.996 | 0.995 | 1 | 1 | 1.02 | 1.04 | 0.933 | 0.891 | 1.02 | 1.02 | 1.02
CCOc1ccc(NC(=O)OC(C)C)cc1OCC | 1.08 | 0.95 | 1.02 | 0.928 | 1.2 | 0.844 | 0.938 | 1.05 | 0.971 | 0.974 | 0.942 | 1.01 | 1.04 | 1.21 | 1.09 | 0.99 | 0.835 | 0.722 (active) | 0.989 | 0.998
Cc1cc(C)cc(OCC(C)Nc2nc(N)nc(C(C)(C)F)n2)c1 (stereo not given) | 1.07 | 0.889 | 0.889 | 0.978 | 0.746 | 0.912 | 0.962 | 1.03 | 0.983 | 0.929 | 0.958 | 0.948 | 0.956 | 1.05 | 0.813 | 0.974 | 0.993 | 0.992 | 0.835 | 0.87
CCNc1nc(N)[nH]c(=O)n1 | 1.01 | 1.01 | 0.998 | 1.01 | 1.03 | 0.998 | 1.02 | 0.986 | 0.999 | 1.04 | 1.02 | 0.991 | 1 | 0.995 | 0.953 | 1.01 | 1.02 | 1.01 | 1.04 | 0.995
CCOC(=O)[C@@H](C)Oc1ccc(Oc2nc3ccc(Cl)cc3o2)cc1 | 0.975 | 0.971 | 0.966 | 0.983 | 1.03 | 1.01 | 0.929 | 1 | 1.03 | 1.02 | 1.01 | 1.03 | 1 | 0.876 | 1.02 | 0.991 | 1.03 | 1.09 | 0.999 | 0.971
CCN(CC)C(=O)c1cccc(C)c1 | 1.03 | 0.985 | 1.03 | 1.05 | 1.05 | 0.975 | 0.998 | 1.02 | 0.982 | 0.952 | 0.974 | 1 | 1.01 | 1.06 | 1.04 | 0.966 | 0.977 | 1.13 | 1.01 | 1.04
[O-][n+]1nc(-n2ccnc2)nc2ccc(Cl)cc21 | 0.972 | 1.07 | 1 | 1.05 | 0.911 | 0.99 | 1.04 | 0.974 | 0.957 | 0.964 | 1.04 | 0.95 | 0.956 | 1.12 | 1.06 | 0.831 | 1.01 | 1.03 | 0.897 | 1.02
COC(=O)C(C)Oc1ccc(Oc2ncc(C(F)(F)F)cc2Cl)cc1 (stereo not given) | 1.11 | 0.968 | 0.977 | 0.964 | 0.912 | 0.992 | 0.886 | 1.02 | 0.98 | 0.954 | 1.02 | 0.972 | 0.987 | 1.05 | 0.954 | 0.84 | 0.995 | 1.03 | 0.834 | 0.963
O=S(=O)(Cc1ccc(Cl)cc1)c1ccc(Cl)cc1 | 0.848 | 1 | 0.981 | 1.02 | 1.12 | 0.963 | 0.997 | 1.03 | 1.01 | 1.01 | 0.978 | 0.97 | 1.02 | 1.02 | 0.977 | 1.04 | 1.03 | 0.995 | 1 | 0.98
CC1=C(C(=O)Nc2ccccc2)CCCO1 | 0.955 | 0.992 | 1.01 | 1.01 | 0.951 | 0.99 | 1.06 | 1.15 | 1.01 | 1.01 | 1.01 | 0.992 | 0.981 | 0.974 | 0.969 | 0.952 | 1.03 | 1.05 | 0.974 | 1.01
Cc1cccc(C)c1N(C(=O)CCl)C1CCOC1=O (stereo not given) | 1.05 | 0.802 | 0.993 | 0.971 | 1.1 | 0.647 (active) | 0.894 | 1.04 | 0.966 | 0.959 | 0.889 | 0.963 | 1.01 | 1.09 | 1.02 | 0.953 | 1.01 | 0.408 | 0.99 | 0.981
N#Cc1ccccc1NC(=O)c1snc(Cl)c1Cl | 1.07 | 0.956 | 0.982 | 1.01 | 1.15 | 1 | 0.974 | 0.9 | 0.944 | 1.05 | 0.967 | 0.993 | 0.995 | 1.04 | 1.09 | 1 | 1.01 | 1.01 | 1 | 1.02
Cc1ccc(C(C)NC(=O)[C@@H](NC(=O)OC(C)C)C(C)C)cc1 (stereo not given in full) | 1.06 | 0.975 | 1.03 | 1.01 | 1.11 | 0.984 | 0.973 | 0.97 | 0.951 | 0.986 | 1.01 | 1.01 | 0.992 | 1.08 | 1.08 | 0.895 | 1.02 | 0.953 | 0.917 | 1.01
